Reference: PubChem BioAssay (NCI)
“And” between values parts separate entries of the source, which are not always exact repeats. Identical values can stand only once. Compounds without any hit were thinned out: in the full panel of roughly 83,000, 20% have a hit.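 In brief: 96-well plates, 48 h treatment, single concentration, percent growth endpoint.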 The source made the active and inactive calls. How the source made its calls: active means growth percent below 10; inactive means the rest.

Experiments:
Assay in all cases: NCI-60 one-dose screen, 48 h (100 = growth as untreated, 0 = no growth, -100 = all killed)
Conditions in all cases: 10 µM unless noted
HCT-15 colon = system: HCT-15 colon
HT29 colon = system: HT29 colon
SNB-75 CNS = system: SNB-75 CNS
SNB-19 CNS = system: SNB-19 CNS
U251 CNS = system: U251 CNS
PC-3 prostate = system: PC-3 prostate
SK-MEL-5 melanoma = system: SK-MEL-5 melanoma
UACC-62 melanoma = system: UACC-62 melanoma
LOX IMVI melanoma = system: LOX IMVI melanoma
SK-MEL-28 melanoma = system: SK-MEL-28 melanoma
SK-MEL-2 melanoma = system: SK-MEL-2 melanoma
SN12C renal = system: SN12C renal
UO-31 renal = system: UO-31 renal
TK-10 renal = system: TK-10 renal
ACHN renal = system: ACHN renal
CAKI-1 renal = system: CAKI-1 renal
A498 renal = system: A498 renal
CCRF-CEM leukemia = system: CCRF-CEM leukemia
MOLT-4 leukemia = system: MOLT-4 leukemia
EKVX NSCLC = system: EKVX NSCLC

Measured: growth

CCOC(C)=N
inactive: HCT-15 colon 105% | HT29 colon 102% | SNB-75 CNS 93.2% | SNB-19 CNS 104% | U251 CNS 104% | PC-3 prostate 99.3% | SK-MEL-5 melanoma 109% | UACC-62 melanoma 102% | LOX IMVI melanoma 100% | SK-MEL-28 melanoma 112% | SK-MEL-2 melanoma 110% | SN12C renal 105% | UO-31 renal 107% | TK-10 renal 107% | ACHN renal 104% | CAKI-1 renal 108% | A498 renal 120% | CCRF-CEM leukemia 98.6% | MOLT-4 leukemia 94.6%

COC1C(OC(N)=O)C(O)C(Oc2ccc3c(O)c(NC(=O)c4ccc(O)c(CC=C(C)C)c4)c(=O)oc3c2C)OC1(C)C (centres undefined)
inactive: HCT-15 colon 23.6% and 96% | HT29 colon 105% and 110% | SNB-75 CNS 28.8% and 77.2% | SNB-19 CNS 101% and 92.7% | U251 CNS 42.5% and 101% | PC-3 prostate 90.6% and 93.8% | SK-MEL-5 melanoma 103% and 98.2% | UACC-62 melanoma 103% and 97.9% | LOX IMVI melanoma 99.7% and 98.4% | SK-MEL-28 melanoma 108% | SK-MEL-2 melanoma 105% and 111% | SN12C renal 106% and 97.3% | UO-31 renal 107% and 96.9% | TK-10 renal 115% and 108% | CAKI-1 renal 85.9% and 101% | A498 renal 106% and 70.8% | CCRF-CEM leukemia 90% and 59.2% | MOLT-4 leukemia 75.4% and 93.5%

Clc1ccc2c(c1)N(C1CCCN(Cc3ccccc3)C1)c1ccccc1S2 (centres undefined)
inactive: HCT-15 colon 26.6% | HT29 colon 76.7% | SNB-75 CNS 27.6% | SNB-19 CNS 41.6% | U251 CNS 17.4% | PC-3 prostate 45% | SK-MEL-5 melanoma 23.3% | UACC-62 melanoma 44% | LOX IMVI melanoma 57% | SK-MEL-28 melanoma 56.9% | SK-MEL-2 melanoma 17.1% | EKVX NSCLC 74.4% | SN12C renal 39.7% | UO-31 renal 66.7% | TK-10 renal 98.6% | CAKI-1 renal 48.7% | A498 renal 70.6% | CCRF-CEM leukemia 39.7% | MOLT-4 leukemia 70.3%

CN(C=O)c1ccccc1
inactive: HCT-15 colon 95.1% | HT29 colon 99.9% | SNB-75 CNS 80.6% | SNB-19 CNS 102% | U251 CNS 93.5% | PC-3 prostate 88.4% | SK-MEL-5 melanoma 94.5% | UACC-62 melanoma 88.7% | LOX IMVI melanoma 89.5% | SK-MEL-28 melanoma 109% | SK-MEL-2 melanoma 103% | SN12C renal 93.3% | UO-31 renal 65.5% | TK-10 renal 121% | ACHN renal 92% | CAKI-1 renal 88.2% | A498 renal 98% | CCRF-CEM leukemia 95.7% | MOLT-4 leukemia 97.5%

CC(C)(C)OC(=O)CC1(O)CCCCC1
inactive: HCT-15 colon 105% | HT29 colon 111% | SNB-75 CNS 90.8% | SNB-19 CNS 106% | U251 CNS 104% | PC-3 prostate 96.8% | SK-MEL-5 melanoma 95.7% | UACC-62 melanoma 103% | LOX IMVI melanoma 102% | SK-MEL-28 melanoma 105% | SK-MEL-2 melanoma 107% | SN12C renal 100% | UO-31 renal 101% | TK-10 renal 99.6% | ACHN renal 105% | CAKI-1 renal 100% | A498 renal 84.6% | CCRF-CEM leukemia 106% | MOLT-4 leukemia 108%

O=C1CCC(=O)N1CC1CC2CCC1C2 (centres undefined)
inactive: HCT-15 colon 107% and 104% | HT29 colon 103% and 95.8% | SNB-75 CNS 87.2% and 73.1% | SNB-19 CNS 101% and 90.3% | U251 CNS 91.7% and 100% | PC-3 prostate 94.1% and 104% | SK-MEL-5 melanoma 110% and 92.6% | UACC-62 melanoma 96.5% and 88.5% | LOX IMVI melanoma 101% and 96.2% | SK-MEL-28 melanoma 109% and 103% | SK-MEL-2 melanoma 97.5% and 111% | SN12C renal 94% and 82.3% | UO-31 renal 101% and 95.5% | TK-10 renal 94.4% and 83.7% | ACHN renal 100% and 92.2% | CAKI-1 renal 67.2% and 91.1% | A498 renal 119% and 103% | CCRF-CEM leukemia 95.1% and 104% | MOLT-4 leukemia 54.1% and 111%

CCn1c2ccc(N(C)C)cc2c2cc(N(C)C)ccc21
inactive: HCT-15 colon 112% | HT29 colon 78.9% | SNB-75 CNS 99.3% | SNB-19 CNS 102% | U251 CNS 93.9% | PC-3 prostate 72.9% | SK-MEL-5 melanoma 97.6% | UACC-62 melanoma 91.9% | LOX IMVI melanoma 96.8% | SK-MEL-28 melanoma 98.9% | SK-MEL-2 melanoma 104% | EKVX NSCLC 88% | SN12C renal 104% | UO-31 renal 94.5% | TK-10 renal 118% | CAKI-1 renal 98.4% | A498 renal 86.2% | CCRF-CEM leukemia 85.5% | MOLT-4 leukemia 96.9%

O=C(c1ccccc1)C1(Br)CCCCC1
inactive: HCT-15 colon 99.1% | HT29 colon 120% | SNB-75 CNS 95.2% | SNB-19 CNS 92% | U251 CNS 95.6% | PC-3 prostate 99.2% | SK-MEL-5 melanoma 95.7% | UACC-62 melanoma 90.5% | LOX IMVI melanoma 86.7% | SK-MEL-28 melanoma 101% | SK-MEL-2 melanoma 104% | SN12C renal 93.6% | UO-31 renal 82.2% | TK-10 renal 103% | CAKI-1 renal 89% | A498 renal 102% | CCRF-CEM leukemia 97.5% | MOLT-4 leukemia 103%

COc1ccc(CCn2cnn3c(=O)c4ccccc4nc3c2=O)cc1OC
inactive: HCT-15 colon 104% and 109% | HT29 colon 106% and 104% | SNB-75 CNS 103% and 135% | SNB-19 CNS 104% and 96.6% | U251 CNS 101% and 104% | PC-3 prostate 102% and 98.7% | SK-MEL-5 melanoma 101% and 97% | UACC-62 melanoma 111% and 102% | LOX IMVI melanoma 98% | SK-MEL-28 melanoma 109% and 125% | SK-MEL-2 melanoma 107% and 118% | SN12C renal 107% and 101% | UO-31 renal 93.3% and 91.9% | TK-10 renal 114% and 106% | ACHN renal 101% and 109% | CAKI-1 renal 111% and 97.8% | A498 renal 90.6% and 129% | CCRF-CEM leukemia 97.6% | MOLT-4 leukemia 102% and 112%
